From PubChem BioAssay
This is a sample that favours compounds with a hit; in the whole collection about 19% have one here.
HT1080-NT tox = qHTS for induction of synthetic lethality in tumor cells producing 2HG: qHTS for the HT-1080-NT fibrosarcoma cell line. HT-1080-NT fibrosarcoma viability, CellTiter-Glo ATP luminescence, 48 h. Potency, µM (top dose mostly 46.1 µM), without a hit: top-dose activity, negative = less viability, actives largely listed as cytotoxic. actives 1.6% (n = 360,000). AID 686970, 2013;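 note: NT is the 2HG producing partner of a matched IDH1 knockdown line; 0% = DMSO-treated cells and -100% = media-only wells without cells; nearly all actives have a fitted effect of over 55% in size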
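Fibrosarcoma NT cells, 750 per well in 5% FBS RPMI, were exposed to compound for 48 hours. Viability: CellTiter-Glo luminescence.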
DT40 TDP1 CPT = qHTS for Inhibitors of human tyrosyl-DNA phosphodiesterase 1 (TDP1): qHTS in cells in presence of CPT; chicken DT40 Tdp1-/-;hTDP1 cells + 20 nM CPT, ATP luminescence, 48 h; Potency, µM (titrated, usually from 46.2 µM), inactives show at the highest dose activity change, negative = growth inhibition, actives largely listed as inhibitors; actives 12% (n = 420,000); note: nearly all actives have a fitted effect of over 55% in size
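Chicken DT40 Tdp1-/- cells complemented with human TDP1, 400 cells/well, exposed to compounds plus 20 nM camptothecin for at least 48 h at 37 C; viability read as ATP content by CellTiter-Glo luminescence.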
HT1080 IDH1KD tx = qHTS for induction of synthetic lethality in tumor cells producing 2HG: qHTS for the HT-1080-IDH1KD cell line; Potency, µM (series often up to 46.1 µM), without a hit: at the highest dose activity, negative = toxicity, most hits filed as cytotoxic; actives 2% (n = 360,000); HT-1080 IDH1 knockdown viability, ATP luminescence, 48 h;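 note: 0% = DMSO wells and -100% = cell-free medium wells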
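Assay cells: HT-1080 with IDH1 knockdown, 750 per well, RPMI/5% FBS. Exposure: 48 h at 37 °C following 2 h pre-incubation. Read: CellTiter-Glo luminescence; fitted concentration-response, curve class assigned.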
KB-3-1 cytotox = qHTS assay for MDR1-selective chemotherapeutics: Primary screen using the parental adenocarcinoma cell KB-3-1; KB-3-1 viability, CellTiter-Glo ATP luminescence, 72 h; Potency, µM (top dose mostly 46.1 µM), most hits filed as cytotoxic; actives 1.4% (n = 400,000); AID 1347075, 2019; note: nearly all actives have a fitted effect of over 60% in size
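Luminescent ATP read-out (CellTiter-Glo) measures survival of drug-naive KB-3-1 cells after 72 h compound exposure at 37 °C. Titration series was screened from lowest to highest concentration, with DMSO vehicle plates as background controls.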
KB-V1 MDR tox = qHTS assay for MDR1-selective chemotherapeutics: Primary screen using the drug-selected MDR subline cells KB-V1. KB-V1 MDR cells viability, CellTiter-Glo, 72 h. Potency, µM (doses to about 46.1 µM), most hits filed as cytotoxic. actives 3.4% (n = 400,000). AID 1347076, 2019; note: nearly all actives have a fitted effect of over 60% in size
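Cytotoxicity via CellTiter-Glo luminescence after 72 h compound exposure at 37 degrees C. Cells: drug-selected KB-V1 line, DMEM phenol-red free plus 10% FBS. Compounds tested at multiple concentrations; normalized data fitted to concentration-effect curves.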
DT40 TDP1 no CPT = qHTS for Inhibitors of human tyrosyl-DNA phosphodiesterase 1 (TDP1): qHTS in cells in absence of CPT; DT40 Tdp1-/- hTDP1 cells, no CPT, ATP luminescence, 48 h; Potency, µM (top dose mostly 46.2 µM), without a hit: at the highest dose activity change, negative = growth inhibition, actives largely listed as inhibitors; actives 15% (n = 420,000); note: nearly all actives have a fitted effect of over 55% in size
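A cellular qHTS used chicken DT40 cells lacking endogenous Tdp1 but carrying stably transfected human TDP1. Compounds were applied without camptothecin, and cell growth kinetics were judged by ATP-dependent luminescence after ≥48 hr.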
* hit, by the source's call. Calls come from the whole dose curve; as a rule, active = well fitted curve in the direction sought with a large enough effect; inconclusive = small, poorly fitted or top-dose-only effect, or another doubt; inactive = no such curve, though single readings can be large; an effect the other way counts as inactive or inconclusive. Unless noted, % is set by controls: 0 for no effect and ±100 for the full control effect; potency is the fitted concentration of half-maximal effect.

Screening COc1ccc(C2=Nc3ccccc3N(C(=O)c3ccc(C)cc3)C2C(=O)Nc2c(C)cccc2C)cc1 (configuration not stated) returned HT1080-NT tox 0%, DT40 TDP1 CPT inconclusive, HT1080 IDH1KD tx -11%, KB-3-1 cytotox inactive, KB-V1 MDR tox inactive and DT40 TDP1 no CPT inconclusive.
COc1ccc(-c2cc(-c3ccccc3)nc3c2COc2ccc(F)cc2-3)cc1 was read as DT40 TDP1 CPT inconclusive, KB-3-1 cytotox inactive, KB-V1 MDR tox inactive and DT40 TDP1 no CPT inconclusive.
Screening Cc1[nH]c2ccccc2c1C(C[N+](=O)[O-])c1ccco1 (configuration not stated) returned HT1080-NT tox inconclusive, DT40 TDP1 CPT inconclusive, HT1080 IDH1KD tx -16%, KB-3-1 cytotox inactive, KB-V1 MDR tox inactive and DT40 TDP1 no CPT inconclusive.
For CC1CCN(CC(O)COC2CCC(C(C)(C)C)CC2)CC1 (configuration not stated) the results were HT1080-NT tox inconclusive, DT40 TDP1 CPT 23µM*, HT1080 IDH1KD tx -19%, KB-3-1 cytotox inactive, KB-V1 MDR tox inactive and DT40 TDP1 no CPT 18µM*.
`O=C(COC(=O)c1ccc2ncsc2c1)NCc1ccccc1Cl` gave HT1080-NT tox 7%, DT40 TDP1 CPT 6%, HT1080 IDH1KD tx -2%, KB-3-1 cytotox inactive, KB-V1 MDR tox inactive and DT40 TDP1 no CPT -17%.
Screening N#Cc1c(C(F)(F)F)cc(-c2cccs2)nc1SCC(=O)Nc1ccc(Cl)cc1 returned DT40 TDP1 CPT 16µM*, KB-3-1 cytotox inactive, KB-V1 MDR tox inactive and DT40 TDP1 no CPT inconclusive.
For CSCC[C@H](NC(=O)[C@H](Cc1ccc(OS(=O)(=O)O)cc1)NC(=O)[C@@H](N)CC(=O)O)C(=O)NCC(=O)N[C@@H](Cc1c[nH]c2ccccc12)C(=O)N[C@@H](CCSC)C(=O)N[C@@H](CC(=O)O)C(=O)N[C@@H](Cc1ccccc1)C(N)=O the results were DT40 TDP1 CPT 6% and DT40 TDP1 no CPT -27%.
For O=C(CSc1nnc(-c2cccnc2)s1)Nc1ccc(C(=O)O)cc1 the results were HT1080-NT tox 4%, DT40 TDP1 CPT 9%, HT1080 IDH1KD tx 0%, KB-3-1 cytotox inactive, KB-V1 MDR tox inactive and DT40 TDP1 no CPT -12%.
`Cc1ccc(S(=O)(=O)Oc2ccccc2/C=C2\SC(=O)NC2=O)cc1` gave HT1080-NT tox 21µM*, DT40 TDP1 CPT 8%, HT1080 IDH1KD tx -26%, KB-3-1 cytotox inactive, KB-V1 MDR tox inactive and DT40 TDP1 no CPT -15%.
`CCOC(=O)Cn1nc(C)c(NC(=O)COc2ccc([N+](=O)[O-])cc2)c1C` gave HT1080-NT tox 8%, DT40 TDP1 CPT 19%, HT1080 IDH1KD tx 9%, KB-3-1 cytotox inactive, KB-V1 MDR tox inactive and DT40 TDP1 no CPT 17%.
For CCN1CCN(C(c2ccc(SC)cc2)c2c(O)cc(C)n(Cc3ccco3)c2=O)CC1 (configuration not stated) the results were DT40 TDP1 CPT -23%, KB-3-1 cytotox inactive, KB-V1 MDR tox inactive and DT40 TDP1 no CPT -4%.
`CCOC(=O)c1ccc(N2C(=O)CC(SCC(=O)Nc3ccc(S(N)(=O)=O)cc3)C2=O)cc1` (configuration not stated) gave HT1080-NT tox 20%, DT40 TDP1 CPT 23µM*, HT1080 IDH1KD tx 20%, KB-3-1 cytotox inactive, KB-V1 MDR tox inconclusive and DT40 TDP1 no CPT inconclusive.
For Cc1c(N)nc(C(CC(N)=O)NCC(N)C(N)=O)nc1C(=O)NC(C(=O)NC(C)C(O)C(C)C(=O)NC(C(=O)NCCc1nc(-c2nc(C(=O)NCCCN[C@@H](C)c3ccccc3)cs2)cs1)C(C)O)C(O[C@@H]1O[C@@H](CO)[C@@H](O)[C@H](O)[C@@H]1O[C@H]1O[C@H](CO)[C@@H](O)[C@H](OC(N)=O)[C@@H]1O)c1cnc[nH]1 (some centres not stated) the results were DT40 TDP1 CPT 1.2µM* and DT40 TDP1 no CPT 1.7µM*.
